Inconclusive results are not listed. Activity calls are given as the source filed them. Calls come from the whole dose curve; as a rule, active = well fitted cell-killing curve with a large enough effect; inconclusive = small, poorly fitted or top-dose-only effect, or effect the other way; inactive = flat fitted curve, though single readings scatter.

The values below come from PubChem BioAssay (NCATS).
% is set by controls: 0 for no effect and ±100 for the full control effect; potency is the fitted concentration of half-maximal effect.

The nature of the assay: Cell Viability - HUV-EC-C (AID 542). Note: nearly all actives have a fitted effect of over 35% in size. As to conditions: HUV-EC-C endothelial cell viability, qHTS; series mostly up to 92.2 µM; activity change, negative = cytotoxicity: at the top concentration. The source says:
NIH Chemical Genomics Center [NCGC]
NIH Molecular Libraries Screening Centers Network [MLSCN]
National Institutes of Environmental Health Sciences [NIEHS]
National Toxicology Program [NTP]
We have developed a 1536-well cell-based assay for quantitative high throughput screening (qHTS) against a number of cell lines to determine in vitro cytotoxicity of small molecules. This particular assay uses the HUV-EC-C cell line which is derived from normal human vascular endothelial cells.
NCGC Assay Protocol Summary:
The CellTiter-Glo luminescent cell viability assay (Promega) is a homogeneous method to measure the number of viable cells in culture. The end point readout of this assay is based on quantitation of intracellular ATP, an indicator of metabolic activity, using the luciferase reaction. Luciferase catalyzes the oxidation of beetle Luciferin to oxyluciferin and light in the presence of ATP. The luminescent signal is proportional to amount of ATP present.
Using the CellTiter-Glo luminescent cell viability assay, the amount of cellular ATP was measured in the HUV-EC-C cell line with complete culture medium following compound treatment for 40 hours. The assay was performed in opaque white Kalypsys 1536-well plates. In the screen, tamoxifen and doxorubicin were used as positive controls. Library compounds were measured for their ability to cause acute toxicity in the cell line, as reflected by a decrease in intracellular ATP levels, in a concentration-dependent manner. […] AC50 values were determined from concentration-response data modeled with the standard Hill equation.
qHTS protocol for CellTiter Glo HUV-EC-C cellular assay
[Step] [Parameter] [Value] [Description]
1. Reagent; 5 uL; 1000 HUV-EC-C cells/well
2. Time; 5 hr; 37 °C incubation
4. Controls; 23 nL; Tamoxifen 0.34 uM to 100 uM & Doxorubicin 0.02 nM to 100 uM
5. Time; 40 hr; 37 °C incubation
6. Reagent; 5 uL; CellTiter Glo reagent
7. Time; 20 min; Room Temperature
8. Detection; Luminescence; Viewlux plate reader
Keywords: cell viability, cytotoxicity, HUV-EC-C cell line, luminescence, NTPHTS, NTPHTS_NCGC, NIEHS, EPA, DSSTox, MLSMR, MLSCN, NIH Roadmap, qHTS, NCGC
Consider `Oc1c(Cl)cccc1Cl`, for which the “activity change, negative = cytotoxicity” value was -4.31% (inactive).

For `N#CCCC#N`, the “activity change, negative = cytotoxicity” value was 9.85% (inactive).

On to `C[N+](=O)[O-]`, for which the “activity change, negative = cytotoxicity” value was 8.8% (inactive).

Consider `CC(=O)NNc1ccccc1`, for which the “activity change, negative = cytotoxicity” value was -6.37% (inactive).

With `CCN(N=O)C(N)=O`, the “activity change, negative = cytotoxicity” value was 4.65% (inactive).

Regarding `O=[N+]([O-])c1cccc2c([N+](=O)[O-])cccc12`, the “activity change, negative = cytotoxicity” value was -12.3% (inactive).

Take `Nc1ccc(Oc2ccc(N)cc2)cc1`: the “activity change, negative = cytotoxicity” value is -11.6% (inactive).

`Brc1cccc(-c2ccccc2)c1`: the “activity change, negative = cytotoxicity” value was 6.5% (inactive).

Take `ClC=CCl`: the “activity change, negative = cytotoxicity” value was -3.89% (inactive).

With `CN1CSC(=S)N(C)C1`, the “activity change, negative = cytotoxicity” value is -18.3% (inactive).

Regarding `CCCCCCCCCCCCCl`, the “activity change, negative = cytotoxicity” value was 16% (inactive).

Turning to `C=C(Cl)CSC(=S)N(CC)CC`, the “activity change, negative = cytotoxicity” value was -2.4% (inactive).

`C=CC(=O)OCCN(C)C`: the “activity change, negative = cytotoxicity” value was 7.5% (inactive).

Regarding `Nc1ccc(Cc2ccc(N)cc2)cc1`, the “activity change, negative = cytotoxicity” value is 6.65% (inactive).

Take `OC[P+](CO)(CO)CO`: the “activity change, negative = cytotoxicity” value is -12.7% (inactive).

Consider `CNC(=O)O/N=C/C(C)(C)S(C)=O` (stereo not given), for which the “activity change, negative = cytotoxicity” value was -3.59% (inactive).

Consider `CN(C)C(=O)Nc1cccc(C(F)(F)F)c1`, for which the “activity change, negative = cytotoxicity” value is 1.43% (inactive).

On to `Nn1cnnc1`, for which the “activity change, negative = cytotoxicity” value is 16.9% (inactive).

Take `CC[N+](=O)[O-]`: the “activity change, negative = cytotoxicity” value was 11.3% (inactive).

Turning to `O=P(OCCCl)(OCCCl)OCCCl`, the “activity change, negative = cytotoxicity” value is 14.3% (inactive).

Turning to `ClC(Br)Br`, the “activity change, negative = cytotoxicity” value was 0.125% (inactive).

With `Nc1c(Cl)cc([N+](=O)[O-])cc1Cl`, the “activity change, negative = cytotoxicity” value is -24% (inactive).

Regarding `c1ccc2c(c1)CCNC2`, the “activity change, negative = cytotoxicity” value is -6.12% (inactive).

For the molecule `Cc1ccc2c(C)cccc2c1`, the “activity change, negative = cytotoxicity” value is -16.9% (inactive).

As to `N#CCCCCC#N`, the “activity change, negative = cytotoxicity” value was -2.01% (inactive).

`C=CCCC#N`: the “activity change, negative = cytotoxicity” value was 3.35% (inactive).

`C(CCOCC1CO1)COCC1CO1` (stereo not given): the “activity change, negative = cytotoxicity” value was -2.67% (inactive).

Turning to `CN(C)c1ccc(N)cc1`, the Potency is 31.6 µM (active).

In the case of `Nc1cc(Cl)ccc1Cl`, the “activity change, negative = cytotoxicity” value is -2.23% (inactive).

With `CCC#N`, the “activity change, negative = cytotoxicity” value is -5.79% (inactive).

`CCCC[N+](=O)[O-]`: the “activity change, negative = cytotoxicity” value is -6.13% (inactive).

Regarding `OCC(Cl)CCl` (stereo not given), the “activity change, negative = cytotoxicity” value is -2.18% (inactive).

On to `CC(Cl)CCl` (stereo not given), for which the “activity change, negative = cytotoxicity” value is 13.7% (inactive).

Turning to `O=C(Cc1ccccc1)OCc1ccccc1`, the “activity change, negative = cytotoxicity” value is 9.91% (inactive).

`CC(C)(C)c1ccccc1O`: the “activity change, negative = cytotoxicity” value is -4.15% (inactive).

With `COc1ccc(C=O)cc1`, the “activity change, negative = cytotoxicity” value was -1.1% (inactive).

On to `CCBr`, for which the “activity change, negative = cytotoxicity” value is 9.67% (inactive).

With `C=CC#N`, the “activity change, negative = cytotoxicity” value was 17.1% (inactive).

With `CCCCOC(=O)c1ccccc1N`, the “activity change, negative = cytotoxicity” value is 7.41% (inactive).

Turning to `Cc1cccc(C)c1N`, the “activity change, negative = cytotoxicity” value was 10.4% (inactive).
